26 molecules from PubChem BioAssay (NCI) can be followed below.

Experiment in all cases: NCI-60 one-dose screen, 48 h (100 = growth as untreated, 0 = no growth, -100 = all killed)
Settings in all cases: 10 µM unless noted

For test [1], the system named is SK-MEL-2 melanoma.
Test [2] concerns EKVX NSCLC.
For test [3], the system named is SN12C renal.
For test [4], the system named is UO-31 renal.
Test [5] concerns TK-10 renal.
The subject of test [6] is ACHN renal.
Test [7] relates to CAKI-1 renal.
In test [8] the test system is A498 renal.
For test [9], the system named is CCRF-CEM leukemia.
Test [10] concerns MOLT-4 leukemia.

This is part of a sample that, as a whole, favours compounds with a hit. Of some 83,000 tested, about 20% had one in any assay.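 Note: values are percent growth. 100 is the growth of untreated cells, values between 100 and 0 indicate rising inhibition; between -100 and 0 indicates cell death.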 Values without a mark were called inactive. The source made the active and inactive calls. How the source made its calls: active means growth percent below 10; inactive means the rest.

For the molecule `COc1ccc2cc(-c3nc4ccc(C)cn4c3NCc3ccco3)c(=O)[nH]c2c1`, the growth was 105% in test [1]; 55.9% in [2]; 76.1% in [3]; 47.8% in [4]; 71% in [5]; 45.4% in [6]. Also, the growth in test [7] was 50.8%; in test [8] it was 43.8%; in test [9] it was 62.3%; in test [10], 52.7%.
Turning to `COC1C(O)CC(OC2CC(OC3CC(O[C@@H]4C(=O)c5c(cc6cc(OC7CC(OC8CC(O)C(O)C(C)O8)C(O)C(C)O7)c(C)c(O)c6c5O)CC4[C@H](OC)C(=O)C(C)=O)OC(C)C3O)OC(C)C2O)OC1C` (stereo not given in full), the growth was -41.9% (active) in test [1]; 3.71% (active) in test [2]; 7.44% (active) in test [3]; -27.7% (active) in [4]; -8.69% (active) in test [5]; 5.29% (active) in test [6]. In addition, the growth in test [7] is 16.9%; in test [8], -44.1% (active); in test [9], 4.37% (active); in test [10] it was -6.83% (active).
Turning to `Nc1ncnc2c1N=C(c1ccc(Cl)cc1)CC(c1cccc(Nc3ccnc4cc(Cl)ccc34)c1)N2` (stereo not given), the growth in test [1] is 76.6%; in test [2], 59.4%; in [3] it was 67.1%; in [4] it was 47.2%; in test [5] it was 117%; in [6], 84.2%. Moreover, the growth in [7] was 65.7%; in [8] it was 51.1%; in test [9], 4% (active); in [10], 12.3%.
Consider `C=C1C(=O)O[C@H]2[C@H]1CC/C(CNC(=O)Cc1c[nH]c3ccccc13)=C\CC[C@@]1(C)O[C@@H]21`, for which the growth in test [1] was 33.5%; in test [2], 79.3%; in [3] it was 13.9%; in test [4], 34.9%; in test [5] it was -35.9% (active); in [6], 3.84% (active). The growth in test [7] was 14.7%; in test [8], 41.2%; in test [9], -35.9% (active); in [10], -4.65% (active).
`c1csc(-c2cn3nc(-c4c[nH]c5ccccc45)sc3n2)c1`: the growth in test [1] was 37.2%; in [2], 36%; in test [3] it was 34.2%; in test [4] it was 30.7%; in [5], 50.5%; in test [6], 42.2%. For the same molecule, the growth in test [7] is 29.8%; in [8] it was 20.8%; in [9], 10.7%; in test [10], 27.2%.
Take `COc1cc2ncnc(Nc3ccc(S(=O)(=O)Nc4nccs4)cc3)c2cc1OCCCN1CCCC1`: the growth in test [1] was 114%; in test [2], 107%; in test [3] it was 99.9%; in test [4], 84.9%; in test [5] it was 123%; in test [6] it was 108%. The growth in test [7] is 100%; in test [8] it was 104%; in [9], 100%; in [10] it was 104%.
In the case of `COc1ccc(-c2nc3c(c(-c4ccc(Cl)cc4)nn3-c3ccccc3)c(-c3ccccc3)c2C#N)cc1`, the growth was 109% in test [1]; 107% in [2]; 105% in test [3]; 101% in [4]; 120% in [5]; 107% in test [6]. Also, the growth in test [7] is 94.8%; in [8], 111%; in test [9], 102%; in test [10] it was 102%.
Consider `CC1=C2CC/C(C)=C/CC[C@]3(C)O[C@H]3CC/C(C)=C/[C@H]2OC1`, for which the growth in test [1] is 92.6%; in test [2], 103%; in [3], 95.5%; in test [4], 84.7%; in test [5] it was 100%; in test [6] it was 90.9%. Moreover, the growth was 87% in test [7], 97% in [8], 84.9% in [9] and 86.5% in test [10].
Turning to `O=C1CCC(C(=O)N/N=C/c2cc(F)ccc2F)N1` (stereo not given), the growth in test [1] is 97.8%; in test [2], 100%; in [3], 96.6%; in [4], 92.4%; in test [5], 104%; in test [6] it was 100%. Moreover, the growth was 98% in test [7], 106% in [8], 103% in test [9] and 101% in [10].
Consider `CCCc1cc(=O)oc2c(C(=O)CC(C)C)c(O)c(CC=C(C)C)c(O)c12`, for which the growth was 14.1% in [1]; 13.7% in test [2]; 11.6% in test [3]; 20% in test [4]; 27.4% in test [5]; 27.5% in test [6]. Moreover, the growth was 11.1% in [7], -16.3% (active) in test [8], 12.9% in [9] and 19.1% in [10].
In the case of `O=[N+]([O-])c1ccccc1Nc1ccc2ccccc2c1`, the growth is 104% in test [1]; 87.7% in test [2]; 98.9% in test [3]; 59.4% in [4]; 99.7% in [5]; 99.2% in [6]. Moreover, the growth in test [7] was 78.3%; in test [8], 59.9%; in [9] it was 92.3%; in test [10], 76.8%.
In the case of `CN(C)c1ccc(/C=N\NC(=O)c2ccc3nc(-c4ccc(Cl)cc4)[nH]c3c2)cc1`, the growth in test [1] was 83.3%; in test [2] it was 73.2%; in [3], 41.2%; in [4] it was 75.4%; in test [5], 94.4%; in [6] it was 35.7%. Moreover, the growth was 84.9% in test [7], 72.9% in test [8], 21.4% in [9] and 23.6% in test [10].
Consider `Oc1nc(NCc2ccccc2)sc1/C=C1\C=Nc2ncccc21`, for which the growth in test [1] was 72.9%; in [2], 73.7%; in [3] it was 72.8%; in [4], 84.8%; in test [5], 64.4%; in [6], 29.2%. Further, the growth in [7] was 74.6%; in [8], 63.4%; in test [9], 49.6%; in [10], 52.4%.
As to `CCN(CCNc1ccc(C)c2sc3cc(Cl)ccc3c(=O)c12)CC(C)(C)O`, the growth in test [1] was 56.6%; in test [2], 82%; in [3] it was 71.5%; in test [4] it was 50.5%; in [5], 75.7%; in test [6] it was 69.3%. In addition, the growth in test [7] is 55.8%; in test [8] it was 75.5%; in test [9], 79.5%; in test [10], 70.5%.
As to `CC(C)=CC(=O)N[C@H]1CC[C@]2(C)C3CC[C@]4(C)C(C(C)N(C)C)=CCC4C3CCC2[C@H]1O` (stereo not given in full), the growth in [1] is 106%; in [2] it was 57.7%; in test [3] it was 70.1%; in test [4] it was -48% (active); in test [5], 85.7%; in test [6], 58.6%. The growth was 79.4% in test [7], 66.1% in [8], 13.4% in test [9] and 48.1% in test [10].
Regarding `O=c1oc2c(cnc3ccccc32)cc1-c1cccc(Cl)c1`, the growth in [1] is 118%; in test [2], 99.1%; in test [3] it was 98.3%; in test [4] it was 90.4%; in test [5], 118%; in test [6], 104%. In addition, the growth in test [7] is 92%; in test [8], 83.1%; in test [9], 76.5%; in test [10], 96.3%.
With `CC12OC(CC(O)C1O)n1c3ccccc3c3c4c(c5c6ccccc6n2c5c31)C(=O)N(CCN1CCCC1)C4=O` (stereo not given), the growth in [1] is 31.9%; in test [2] it was 38.4%; in [3], 14.9%; in [4], 19.5%; in test [5], 21.2%; in test [6] it was -38.1% (active). Besides, the growth is 15.4% in [7], 17.8% in [8], 20.3% in [9] and -3.23% (active) in test [10].
Turning to `O=C(Nc1cccnc1Nc1ccccc1)c1cn(Cc2cccc(Oc3ccccc3)c2)nn1`, the growth was 75.6% in test [1]; 59.8% in [2]; 56.7% in [3]; 51.8% in [4]; 82.1% in test [5]; 76.6% in test [6]. In addition, the growth in test [7] is 69.6%; in test [8] it was 45.3%; in test [9] it was 47.4%; in test [10] it was 31.1%.
As to `N#Cc1ccc(O)c(C2=NCC(c3ccc(-c4ccccc4)cc3)O2)c1` (stereo not given), the growth was -4.74% (active) in [1]; 15.6% in test [2]; 29.8% in test [3]; 1.37% (active) in test [4]; 12.4% in test [5]; 11.6% in test [6]. In addition, the growth was 3.1% (active) in test [7], 48.6% in [8], 11.6% in [9] and 0.755% (active) in test [10].
With `O=C(N/N=C/c1ccc(Cl)cc1)c1ccc(NC(=O)c2ccccn2)cc1`, the growth in [1] was 78.7%; in test [2], 68.2%; in [3], 38.2%; in test [4], 0.719% (active); in test [5], 47.3%; in [6] it was -0.994% (active). Further, the growth in test [7] is 41.2%; in test [8] it was 81.2%; in [9], 91%; in test [10] it was 79.5%.
Turning to `CS(=O)(=O)Nc1cc(-c2ccc3ncnc(Nc4ccc5c(cnn5Cc5ccccc5F)c4)c3c2)cnc1Cl`, the growth is 15.3% in test [1]; 52.2% in test [2]; 23.3% in test [3]; 43.2% in test [4]; 30.6% in test [5]; 59% in test [6]. The growth in [7] is 27.3%; in test [8], -14.1% (active); in test [9], 31.1%; in test [10], 16.4%.
Regarding `CCOC(=O)CC[C@H](NC(=O)c1ccc(N(C)Cc2cnc3nc(N)nc(N)c3n2)c2ccccc12)C(=O)OCC`, the growth was 51.9% in test [1]; 75.2% in test [2]; 35.6% in test [3]; 20.9% in test [4]; 43.8% in test [5]; 25% in test [6]. Further, the growth was 24.1% in test [7], 35.1% in test [8], 10.5% in test [9] and 24.8% in test [10].
As for `CCOC(=O)c1nnn(Cc2cc(=O)oc3ccc(O)cc23)c1C`, the growth in test [1] was 111%; in [2], 105%; in test [3], 96.2%; in test [4], 91.8%; in test [5], 101%; in [6], 105%. For the same molecule, the growth was 96.7% in [7], 101% in test [8], 82.9% in test [9] and 100% in [10].
As for `Cc1nn(C)c2ncnc(N/N=C/c3cccc(O)c3O)c12`, the growth in test [1] is 31.5%; in test [2], 6.94% (active); in [3] it was 7.54% (active); in test [4] it was -13.4% (active); in test [5] it was 28.7%; in test [6], 4.41% (active). In addition, the growth in test [7] is 6.5% (active); in test [8] it was 26.6%; in [9], -16.7% (active); in test [10], 3.79% (active).
`C[C@@H]1CN(c2cnc(C(=O)Nc3cc(F)cc4cccnc34)cn2)C[C@H](C)N1`: the growth in [1] was 105%; in test [2] it was 77%; in test [3], 83.2%; in [4], 44.1%; in [5], 72.2%; in test [6], 32.3%. Moreover, the growth in test [7] was 66.2%; in [8], 67.4%; in test [9] it was 26.9%; in [10], 33%.
As to `CCN(CC)CCOc1ccc(/C(=C(\C)Cc2ccc(OC)cc2)c2ccc(OC(=O)NCc3ccccc3)cc2)cc1`, the growth was 69.1% in [1]; 73% in test [2]; 74.7% in test [3]; 46.3% in test [4]; 71.4% in test [5]; 81.4% in test [6]. For the same molecule, the growth was 69.3% in test [7], 84.8% in test [8], 23.1% in test [9] and 1.91% (active) in test [10].
